Bioassay records from PubChem.
AMA1 RON2 block = qHTS for Inhibitors of AMA1-RON; Towards Development of Antimalarial Drug Lead: Primary Screen; Plasmodium falciparum AMA1 (3D7) - RON2 peptide interaction; Potency, µM (top dose mostly 58.2 µM), for inactives: top-dose activity change, negative = inhibition, usual class: inhibitors; AID 720542, 2013; actives 0.2% (n = 360,000); AlphaScreen AMA1-biotinylated RON2 peptide binding;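 also: potency is read from the fitted curve at half-maximal effect; 0% = vehicle wells and -100% = peptide control; nearly all actives have a fitted effect of over 45% in size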
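AMA1 (3D7) with his tag at 25 nM final met compounds first, then biotinylated RON2 peptide at 25 nM; detection used donor plus acceptor beads, 10 µg/mL apiece, read by AlphaScreen after 30 min at room temperature.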
CHX counter-1 = Cycloheximide Counterscreen for Small Molecule Inhibitors of Shiga Toxin | actives 12% (n = 300,000) | AID 2314, 2010 | cell reporter, cycloheximide protein synthesis inhibition counterscreen | max response, %; in the data active = max response mostly above about 13%, no sharp cut-off; inactive = mostly below about 14%; also: read at 38.3 µM for the half of the compounds with a filed dose; 0% is about no effect
SARS PLP yeast = qHTS of Yeast-based Assay for SARS-CoV PLP. S. cerevisiae expressing SARS-CoV PLpro, growth rescue. Potency, µM (doses to about 32.9 µM), for the others: at the highest dose activity, positive = growth rescue, most hits filed as activators. actives 0.19% (n = 330,000); calls by dose curve; also: potency is read from the fitted curve at half-maximal effect; 0% is about no effect; nearly all actives have a fitted effect of over 55% in size
Pf growth 48h = Primary qHTS for delayed death inhibitors of the malarial parasite plastid, 48 hour incubation; actives 5.9% (n = 310,000); P. falciparum luciferase growth in erythrocytes, 48 h; Potency, µM (titrated, usually from 28.7 µM), without a hit: at the highest dose activity change, negative = inhibition, usual class: inhibitors; also: potency is read from the fitted curve at half-maximal effect; % is scaled to controls: 0 for no effect and ±100 for the full control effect
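Growth was read as firefly luciferase luminescence after a 48 h, 37 C, 5% CO2 exposure of compounds to reporter-bearing P. falciparum cultures (0.1% parasitemia, 2% hematocrit final) in Albumax-supplemented RPMI 1640.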
Shiga inhibitor = A qHTS for Small Molecule Inhibitors of Shiga Toxin. actives 9.2% (n = 290,000). inhibition, % at 38.7 µM. AID 2315, 2010. Vero cells, Shiga toxin protein synthesis inhibition reporter; in the data active = inhibition mostly above about 28%, no sharp cut-off; inactive = mostly below about 43%; also: 0% is about no effect
Pf growth 96h = Primary qHTS for delayed death inhibitors of the malarial parasite plastid, 96 hour incubation. P. falciparum luciferase reporter growth, 96 h. Potency, µM (series often up to 28.7 µM), without a hit: top-dose activity change, negative = inhibition, hits mostly inhibitors. actives 6.9% (n = 320,000); also: potency is read from the fitted curve at half-maximal effect; % is scaled to controls: 0 for no effect and ±100 for the full control effect
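96 h incubation, 37 C, 5% CO2, of luciferase-reporter P. falciparum-infected RBCs (2% hematocrit, 0.05% parasitemia final) with test compounds; endpoint luminescence.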
CHX counter-2 = Cycloheximide Counterscreen for Small Molecule Inhibitors of Shiga Toxin (Confirmatory); AID 2318, 2010; Potency, µM (top dose mostly 38.3 µM), for the others: at the top dose activity (activation), hits mostly activators; actives 3% (n = 510); shares compounds with Shiga inhibitor; Cycloheximide counterscreen, protein synthesis reporter, Shiga toxin assay; calls by dose curve; also: potency is read from the fitted curve at half-maximal effect; 0% is about no effect
Active calls of the source: *; u = inconclusive; x = not tested or not shown. Only some compounds are listed: those with a hit (about 19% of all), similar ones and a draw of the others. Unless noted, calls follow the shape of the dose curve; as a rule, active = well fitted curve in the direction sought with a large enough effect; inconclusive = small, poorly fitted or top-dose-only effect, or another doubt; inactive = no such curve, though single readings can be large; an effect the other way counts as inactive or inconclusive.

SMILES	AMA1 RON2 block	CHX counter-1	SARS PLP yeast	Pf growth 48h	Shiga inhibitor	Pf growth 96h	CHX counter-2
Cc1ccc(-c2csc(NC(=O)c3ccc(C)o3)n2)cc1	-13.0%	9.0	-64.2%	19.3%	71.3*	-0.7%	0.9%
CCN1C(=O)/C(=C/c2ccc(OC)c(OC)c2)N=C1SCC(=O)NCc1ccco1	11.8%	1.1	-6.7%	20.4%	25.5*	13.4%	3.1%
COCCCn1c(SCC(=O)OC2CCCCC2)nnc1-c1cccs1	18.2%	-1.2	2.5%	-15.9%	86.0*	-31.6%	-1.6%
Cc1cc(N)ccc1NC(=O)CN1CCCC1	-28.9%	10.8	1.6%	32.4%	-2.8	u	x
Cc1cc(NC(=O)c2ccc(Br)o2)ccc1NC(=O)c1ccco1	-11.5%	9.2	-9.7%	-10.1%	61.3*	u	4.9%
Cc1sc(NC(=O)CCCC(=O)O)c(C(N)=O)c1-c1ccccc1	-13.7%	8.6	-0.7%	38.9%	74.5*	7.4%	u
O=C(OCC(=O)N1CCc2ccccc21)[C@@H]1CCCN1S(=O)(=O)c1ccccc1F	8.7%	x	4.3%	-16.3%	x	-10.8%	x
O=C(Nc1ccc(F)cc1)Nc1cccnc1	-8.6%	-3.2	-0.5%	19.9%	22.7	31.5%	x
CCOC(=O)C1CCCN(c2nc3ccccc3nc2C(C#N)C(=O)OCC)C1 (stereo not drawn)	-6.0%	-1.4	-1.4%	u	133.4*	7.38µM*	-3.5%
COc1ccc(CN(CC(=O)NCC2CCCO2)C(=O)CCC(=O)Nc2nccs2)cc1 (stereo not drawn)	59.4%	-0.2	-0.9%	0.0%	-7.3	18.7%	x
CCCCC(=O)NC(c1ccc(N(C)C)cc1)c1ccc2cccnc2c1O (stereo not drawn)	-81.3%	6.8	u	u	3.5	47.2%	x
CCn1c(SCC(=O)Nc2cc(C)on2)nnc1-c1cccc(C)c1	5.2%	1.0	-1.2%	3.0%	93.4*	u	-4.6%
O=c1[nH]c(=O)n(Cc2ccco2)c2c1C(C(F)(F)F)(C(F)(F)F)N=C(c1ccc(F)cc1)N2	6.2%	4.9	10.4%	u	66.5*	x	-1.0%
Cc1nn(CC(=O)O)c(C)c1Cl	-0.9%	-3.5	4.1%	30.7%	-53.0	x	x
COc1cccc(C(C(=O)NC2CCCC2)N(C(=O)c2ccco2)C2CC2)c1OC (stereo not drawn)	-1.4%	-1.6	2.8%	-0.5%	35.2*	62.5%	1.8%
CC(C)(C)c1nc(C(C)(C)C)c(Br)c(=O)[nH]1	-9.4%	-2.0	22.3%	10.5%	-1.8	22.8%	x
CC(C)[C@H](NC(=O)NC1CCCC1)C(=O)O	-4.8%	-0.8	-5.3%	3.5%	-11.0	x	x
Cc1cccc(Cn2cc(SCC(=O)Nc3nccs3)c3ccccc32)c1	9.0%	8.3	-6.2%	u	22.7*	u	u
CCCCSCCCNC(=O)CCCN1C(=O)c2ccccc2Sc2ncccc21	-9.1%	1.7	-0.6%	u	32.3*	u	5.3%
C=CCc1cc(C)ccc1OCC(O)CN1CCN(c2ccccc2)CC1 (stereo not drawn)	-25.7%	-2.4	-6.1%	-51.7%	32.6*	-0.8%	-0.3%
CCCn1c(=S)[nH]c2cc(C(=O)N3CCN(c4ccccc4)CC3)ccc2c1=O	-4.7%	x	x	x	x	x	x
CCC(C)NS(=O)(=O)c1ccc(NC(=O)c2cccs2)cc1 (stereo not drawn)	-2.0%	-2.5	1.0%	0.7%	-1.8	37.5%	x
COC(=O)CSc1nnc(-c2ccncc2)o1	15.4%	-2.5	0.7%	4.0%	-6.8	x	x
CCOC(=O)c1cocc1C(=O)O	-27.5%	x	x	x	x	x	x
